# Results filed as inconclusive are left out. Values without a mark were called inactive. Calls come from the whole dose curve; as a rule, active = well fitted inhibition curve with a large enough effect; inconclusive = small, poorly fitted or top-dose-only effect; inactive = no such curve, though single readings can be large or run the other way.
# System: Zika virus NS2B-NS3 protease (unlinked complex)
# Experiment: Primary screen GU Rhodamine qHTS for Zika virus inhibitors: Unlinked NS2B-NS3 protease assay (AID 1347159); note: nearly all actives have a fitted effect of over 60% in size
# Settings: Recombinant ZIKV NS2B-NS3 protease, Rhodamine110 substrate fluorescence; series mostly up to 107 µM; activity change, negative = inhibition: at the top concentration
# How it was run: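 Compounds, tested up to 114 microM, were incubated for 15 minutes with 25 nM unlinked NS2B-NS3 protease at pH 8.0. Cleavage of 1.5 microM Rhodamine110 substrate was then followed by fluorescence for 15 minutes.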
# % is set by controls: 0 for no effect and ±100 for the full control effect.
row,Compound,"activity change, negative = inhibition"
1,C=C1C(=O)O[C@@H]2C[C@H](C)[C@@H]3CC(=O)[C@H](O)[C@@]3(C)C[C@H]12,1.27%
2,C/C1=C/CCC2=CC(OC2=O)C(C)(C)/C=C/C1=O (stereo unspecified),4.28%
3,C[C@H]1[C@H](/C=C/c2ccc(-c3ccccc3C#N)cn2)[C@@H]2[C@@H](C)OC(=O)[C@@H]2C[C@@H]1C,-9.63%
4,COc1ccc(NC(=O)c2ccc(-c3ccc(C(=N)N)cc3C)cc2)cc1N1CCN(C)CC1,70.5%
5,N#Cc1cnc2c(Cl)cc(NCc3cn(CCN4CCCCCC4)nn3)cc2c1Nc1ccc(F)c(Cl)c1,-7.95%
6,COc1cc(Br)c(S(=O)(=O)Nc2ccc(Cl)c(O[C@@H]3CCN(C)C3)c2)cc1OC,31.9%
7,CN1CCN(S(=O)(=O)c2ccc(-c3cnc(N)c(C(=O)Nc4cccnc4)n3)cc2)CC1,10.4% [at 57.1 µM]
8,CCC(C)C(=O)OC1C(C)C2(O)C(C=C(CO)CC3(O)C(=O)C(C)=CC32)C2C(C)(C)C12OC(=O)C(C)C (stereo unspecified),-9.5% [at 57.1 µM]
9,COc1ccccc1N1CCN(CC(C(=O)NC(C)(C)C)c2ccccc2)CC1 (stereo unspecified),55.5%
10,CC(=O)O[C@H]1C[C@@](O)(C(C)C)[C@@H]2[C@@H](OC(=O)c3ccc(O)cc3)CC(C)=CC[C@@]12C,-14.6% [at 57.1 µM]
11,COc1cc2nc(C3CC3)nc(N3CCN(c4ccccc4OC)CC3)c2cc1OC,21%
12,CC(CCC1(O)OC2CC3C4CC=C5CC(O[C@@H]6O[C@H](CO)[C@@H](O[C@@H]7O[C@@H](C)[C@H](O)[C@@H](O)[C@H]7O)[C@H](O)[C@H]6O[C@@H]6O[C@@H](C)[C@H](O)[C@@H](O)[C@H]6O)CCC5(C)C4CCC3(C)C2C1C)CO[C@@H]1O[C@H](CO)[C@@H](O)[C@H](O)[C@H]1O (stereo partly specified),11.4% [at 32.5 µM]
13,C[C@H](Oc1cc(-c2cnn(C3CCNCC3)c2)cnc1N)c1c(Cl)ccc(F)c1Cl,111%
14,Cc1ccc(NC(=O)N2CCN(c3nc(N)nc4sc(-c5cccnc5)nc34)CC2)cc1,-22.1%
15,COc1ccc(Cl)c(Nc2ncnc3cc(OCC4CCN(C)CC4)c(OC)cc23)c1,70.9%
16,O=C(c1ccccc1)c1c(O)cc(O)cc1O[C@@H]1O[C@H](CO)[C@@H](O)[C@H](O)[C@H]1O,-26%
17,COc1cccc(-c2cc(F)ccc2C2Cc3nc(N)nc(C)c3C(=O)N2)n1 (stereo unspecified),8.55%
18,C=C1CC(=O)C2OC2(C)CC2OC(=O)C(=C)C2C(O)C1OC(=O)/C(C)=C\C (stereo unspecified),14.8%

row,Compound,"activity change, negative = inhibition"
1,CCc1c[nH]c2ncnc(N3CC[C@](N)(CNC(=O)c4ccc(F)cc4F)C3)c12,0%
2,CCN(c1cc(-c2ccc(CN3CCOCC3)cc2)cc(C(=O)NCc2c(C)cc(C)[nH]c2=O)c1C)C1CCOCC1,-6.1%
3,C=C1CC[C@@H]2[C@](C)(CO)[C@H](O)CC[C@@]2(C)[C@@H]1C/C=C1/C(=O)OCC1OC(=O)/C(=C/CO)C(O)C[C@@H]1C(=C)CC[C@@H]2[C@](C)(CO)[C@H](O)CC[C@]21C (stereo partly specified),-8.23% [at 32.5 µM]
4,COc1cc2nc(N3CCN(C(=O)COc4c(OC)cccc4C(C)C)CC3)nc(N)c2cc1OC,29.6%
5,CN(C)N(C)C(=O)[C@@]1(Cc2ccccc2)CCCN(C(=O)[C@@H](Cc2c[nH]c3ccccc23)NC(=O)C(C)(C)N)C1,-0.626%
6,Cc1cc(C)nc(SCC(=O)Nc2ncc(Cc3cccc4ccccc34)s2)n1,18.5%
7,N#Cc1cc(-c2ccnc(Nc3ccc(N4CCOCC4)cc3)n2)ccc1OC1CCOCC1,-1.57%
8,CC(=O)OC1CC2(C)C(CCC(C)C23Cc2c(O)cc(CO)c(C=O)c2O3)C(C)(C)C1O (stereo unspecified),-19.4% [at 57.1 µM]
9,O=C(NC1CCN(CCCCC2(C(=O)NCC(F)(F)F)c3ccccc3-c3ccccc32)CC1)c1ccccc1-c1ccc(C(F)(F)F)cc1,171%
10,COc1ccc(C2(CNC(=O)c3ccc(NC(=O)c4ccco4)cc3)CCOCC2)cc1,7.68%
11,CCCCC1CCC(c2nc(-c3ccncc3)no2)CC1 (stereo unspecified),11.4%
12,CC(C)(C)c1ccc(C(=O)Nc2cn3cc(-n4ccnc4)ccc3n2)cc1,40.1%
13,Cc1ccccc1CN1CCn2c1nc1c(c2=O)CN(Cc2ccccc2)CC1,-4.35%
14,Cc1nc(NC(=O)N2CCCC2C(N)=O)sc1-c1ccnc(C(C)(C)C(F)(F)F)c1 (stereo unspecified),-3.54%
15,CC(=O)Nc1cccc(-c2csc(Nc3cc(C)ccn3)n2)c1,0%
16,Nc1nc2c(c(N3CC[C@@H](N)C3)n1)CCCc1ccccc1-2,105%
17,CCCCNc1ncc(C(=O)NCc2ccc(-n3ccnc3)cc2)c(NC2CCC(O)CC2)n1 (stereo unspecified),24.2%
18,COc1ccc(N2CCN(C(=O)c3cc4c(s3)-c3ccccc3S(=O)(=O)C4)CC2)cc1,-2.6%

# From PubChem BioAssay (NCATS)
